# Source: PubChem
# POLB inh: inhibitors of human DNA polymerase beta. P06746. Pol beta primer extension/strand displacement, fluorescence kinetic. Potency, µM (doses to about 114 µM), for inactives: top-dose activity change, negative = inhibition, actives largely listed as inhibitors. 340,000 compounds, 1.3% hits. AID 485314; further: potency means the concentration at half of the fitted maximal effect; on the % scale 0 is the no-effect control and ±100 the full control effect
#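 Reaction started by 50 nM substrate onto compound-treated Pol beta (10 nM, 15 min preincubation, room temperature); plates read at 0 min and 10 min. Normalized concentration-effect data fitted by four-parameter Hill equation.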
# PI5P4K alpha inh: inhibitors of human PI5P4K alpha; PI5P4Kalpha enzyme, ADP-Glo luminescence, 60 min; hits give low values; max response, %; AID 652105; 330,000 compounds, 1.2% hits; active means max response of -50% or lower; inconclusive means between -30% and -50%; inactive means -30% or higher; further: value at the top dose of about 77 µM; on the % scale 0 is the no-effect control and ±100 the full control effect
#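 Enzyme plus substrate dispensed, test compounds pinned in, then ATP (5 microM final) added. After 60 min at RT, ADP-Glo reagent 1 for 45 min and reagent 2 for 30 min preceded luminescence imaging.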
# POLI inh: inhibitors of human DNA polymerase iota; Q9UNA4; Pol iota fluorescent replication assay, 10 min; 390,000 compounds, 1% hits; Potency, µM (top dose mostly 115 µM), inactives show at the highest dose activity, negative = inhibition, actives largely listed as inhibitors; further: potency means the concentration at half of the fitted maximal effect
#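 Fluorescent replication assay read twice, at 0 min and 10 min after adding 50 nM (final) substrate. Enzyme (10 nM) and compounds were first incubated 15 min at room temperature; enzyme-free buffer wells were negative controls.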
# POLK inh: blocks human DNA polymerase kappa activity; 400,000 compounds, 0.53% hits; purified Pol kappa, fluorescent DNA synthesis assay, 10 min; Potency, µM (series often up to 107 µM), without a hit: at the top dose activity, negative = inhibition, most hits filed as inhibitors; Q9UBT6; AID 588579; further: potency means the concentration at half of the fitted maximal effect; on the % scale 0 is the no-effect control and ±100 the full control effect
# Target sequence (Q9UBT6 whole entry, looked up): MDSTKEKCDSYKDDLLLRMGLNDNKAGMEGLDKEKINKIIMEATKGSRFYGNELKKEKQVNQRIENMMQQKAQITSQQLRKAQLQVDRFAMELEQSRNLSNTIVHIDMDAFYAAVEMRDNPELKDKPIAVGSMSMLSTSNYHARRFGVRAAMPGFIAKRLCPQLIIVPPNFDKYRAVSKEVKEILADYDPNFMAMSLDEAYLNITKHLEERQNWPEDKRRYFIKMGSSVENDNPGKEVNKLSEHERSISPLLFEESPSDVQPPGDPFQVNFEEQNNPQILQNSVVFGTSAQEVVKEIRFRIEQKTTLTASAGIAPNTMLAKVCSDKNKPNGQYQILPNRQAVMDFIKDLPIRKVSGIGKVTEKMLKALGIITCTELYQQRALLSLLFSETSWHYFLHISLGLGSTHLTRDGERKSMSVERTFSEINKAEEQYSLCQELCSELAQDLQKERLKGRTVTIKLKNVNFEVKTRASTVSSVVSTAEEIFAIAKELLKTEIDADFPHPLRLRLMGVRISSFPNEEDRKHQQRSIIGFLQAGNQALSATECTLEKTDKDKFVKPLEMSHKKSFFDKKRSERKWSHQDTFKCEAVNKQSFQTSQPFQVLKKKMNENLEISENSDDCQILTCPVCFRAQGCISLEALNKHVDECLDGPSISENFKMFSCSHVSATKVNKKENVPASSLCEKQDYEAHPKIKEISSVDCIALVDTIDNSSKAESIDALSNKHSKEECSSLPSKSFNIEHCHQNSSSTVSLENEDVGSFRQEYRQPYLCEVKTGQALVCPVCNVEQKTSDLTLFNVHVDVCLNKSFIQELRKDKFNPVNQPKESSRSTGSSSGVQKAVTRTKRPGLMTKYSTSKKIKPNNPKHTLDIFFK
#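 First, compounds were pin-transferred onto 10 nM Pol kappa. After 15 min at room temperature, substrate was added to 50 nM final. Fluorescence was then measured kinetically at 0 and 10 min.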
# Pol eta inh: blocks human DNA polymerase eta activity. Q9Y253. recombinant Pol eta, fluorescent DNA replication assay. Potency, µM (doses to about 114 µM), without a hit: at the top dose activity change, negative = inhibition, hits mostly inhibitors. 390,000 compounds, 1.2% hits. AID 588591; further: potency means the concentration at half of the fitted maximal effect; on the % scale 0 is the no-effect control and ±100 the full control effect
#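 Pol eta (10 nM) was preincubated with compounds for 15 min at room temperature, after which fluorescent replication substrate (50 nM final) was added to start the reaction. Fluorescence was read kinetically at 0 and 10 min.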
# WRN inhibitor: WRN helicase (human) inhibition. 360,000 compounds, 0.46% hits. Potency, µM (highest dose often 114 µM), for inactives: top-dose activity change, negative = inhibition, actives largely listed as inhibitors. WRN helicase unwinding, fluorescent forked duplex, kinetic; further: potency means the concentration at half of the fitted maximal effect; on the % scale 0 is the no-effect control and ±100 the full control effect; nearly all actives have a fitted effect of over 55% in size
#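 Screening of the MLSMR collection measured strand separation of a quenched forked DNA duplex (100 nM) by 20 nM WRN with 2 mM ATP, all final. Compounds were preincubated with enzyme 15 min at room temperature.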
# The depositor's hits bear a star; u = inconclusive; x = not tested or not shown; ! = a repeat was not active; [ ] = another dose, or the depositor's remark. Most compounds without a hit are left out; they make up all but 2.8% or so of the library. Unless noted, the call rests on the fitted dose curve; in most records, active means well fitted curve in the direction sought with a large enough effect; inconclusive means small, poorly fitted or top-dose-only effect, or another doubt; inactive means no such curve, though single readings can be large; an effect the other way counts as inactive or inconclusive.
SMILES,POLB inh,PI5P4K alpha inh,POLI inh,POLK inh,Pol eta inh,WRN inhibitor
Cc1cc(O)c(C=O)c2c1C(=O)Oc1c(COC(=O)/C=C/C(=O)O)c(O)c(C(=O)O)c(C)c1O2,x,x,x,3.5µM*,x,x
COc1cc(OC)cc(OC(=O)c2ccc3c(=O)n4c(nc3c2)CCC4)c1,x,-23,40µM*,-25%,40µM*,-2%[11.6 µM]
Cc1ccc(C2C(C#N)=C(N)N(c3cccnc3)C3=C2C(=O)CCC3)s1 (stereo unspecified),u,-1,u,-2%[60.1 µM],56µM*,-7%[11.6 µM]
CCOC(=O)c1cnc2nc(NCc3cccc(Br)c3)[nH]n2c1=O,7%,x,31%,12%,-12%,x
Cc1nn(C)c2c1c(C(F)(F)F)cc(=O)n2CC(=O)NCCC(C)C,-1%,x,16%,-16%,-23%,x
Cc1ccc(/C=C/C(=O)Nc2ccc(N(C)C)cc2)o1,0%,-15,25%,-3%,-6%,-7%
CC(C)NC(=O)CC(=O)N/N=C/c1cccs1,14µM*,-6,25%,-2%,-1%,-4%
O=C(CSc1ncccn1)NC(=O)NCc1ccco1,u,-2,79µM*,-14%,-11%,4%[11.6 µM]
O=C(CN1C(=O)S/C(=C\c2cc(Cl)c(O)c(Cl)c2)C1=O)Nc1ccccc1,13%,-86*,u,-18%,u,-3%[11.6 µM]
Cc1cccc(N2CCn3c2nc2c3c(=O)n(CCc3ccccc3)c(=O)n2C)c1,40µM*,x,19%,-16%,-23%,x
CC1(C)Cc2c(c(-c3ccccc3)[nH]c(=O)c2C#N)CS1,1%,-5,3%[58.9 µM],0%,9%,-5%
CCc1ccc(-c2nc(CS(=O)CC(=O)NCc3ccco3)c(C)o2)cc1 (stereo unspecified),u,-29,12%,-10%,89µM*,-5%
CCCc1cc(-c2n[nH]c(C)c2-c2ccc(C(=O)OCC)o2)c(O)cc1O,u,x,23%,-6%,-15%,-1%
CCOc1ccc(C=NNc2ccc(S(=O)(=O)Nc3ccccc3C(=O)O)cc2[N+](=O)[O-])cc1,x,u,u,-14%,-12%,-28%
Cn1ccsc1=NC(=O)c1ccc(OC(F)(F)F)cc1,2%,3,-12%,4%,-22%,3%
Cc1cccc(NC(=O)CSc2nc(NS(=O)(=O)c3ccccc3)cc(=O)[nH]2)c1,32µM*,-5,u,-28%,-4%,10%
O=C1CCCCC1Nc1ccc2ccccc2c1 (stereo unspecified),x,7,23%,-13%,4%,-4%
COc1cccc2c1C(=O)c1c(O)c3c(c(O)c1C2=O)C[C@@](O)(C(=O)CO)C[C@@H]3O[C@H]1C[C@H](N)[C@H](O)[C@H](C)O1,8.9µM*,0,-10%,27µM*!,45µM*,56µM*
O=S(=O)(c1cccc(C(F)(F)F)c1)N1CCC(Oc2ccc(-n3cnnn3)cc2)CC1,-1%,x,9%,-12%,-16%,x
Cc1ccc(SSc2cc(C)ccc2N)c(N)c1,x,-81*,u,-7%,-5%,-3%
CCOc1cccc(=O)c2c(C)n(CC(=O)c3ccccc3)c(C)c12,u,u,u,u,-3%,-18%
COc1ccc(NS(=O)(=O)c2cccc3ccccc23)cc1,x,9,116%,-3%,-11%,-14%
Cc1cccc(C)c1NC(=O)C(c1ccccc1F)n1c(=O)c(-c2ccco2)nc2ccccc21 (stereo unspecified),x,-67*,x,x,x,-12%
Brc1cccc(-c2nc3c4ccccc4ccn3c2Cc2ccccc2)c1,x,3,x,x,x,-4%
N#CCCN(Cc1ccccc1)C(=O)c1cccs1,0.16µM*,4,50%,-2%,-21%,2%
SMILES,POLB inh,PI5P4K alpha inh,POLI inh,POLK inh,Pol eta inh,WRN inhibitor
O=C1C(=O)c2ccccc2C(O)=C1c1ccccc1F,25%,-18,83%,-16%,0%,u
CCOC(=O)C1=C(CSc2nc3c(cc2C#N)CN(C)CC3)OC(N)=C(C#N)C1c1ccc(Cl)cc1 (stereo unspecified),19%,u,u,u,u,u
Cn1c(=O)[nH]c(=O)c2c1nc(Br)n2Cc1ccc(Cl)cc1,x,-18,x,x,-6%,-1%
Cc1nc(SCC(=O)Nc2ccccc2Cl)oc1C,-8%,-2,30%,9%,-11%,-5%
CC(=O)O[C@@H](C)C[N+](C)(C)C,x,x,x,-4%[12 µM],x,x
Cc1onc(-c2ccccc2)c1C(=O)Nc1sc2c(c1C#N)CCC2,20µM*,x,20µM*,u,28µM*,50µM*
CCOc1cc(N2CCOCC2)c(OCC)cc1NS(=O)(=O)c1cc(NC(C)=O)ccc1OC,u,-9,25µM*,u,u,-4%[11.6 µM]
C[n+]1cccc2ccc3c(c21)OC(N)=C(C#N)C3c1ccccc1 (stereo unspecified),3%,-12,18µM*,-16%,-3%,-5%
O=C(NN=Cc1ccc(O)c(O)c1)c1ccccc1,x,-28,x,x,x,-18%
O=C(O)c1ccc2c(c1)S(=O)(=O)c1ccccc1C2=O,-1%,-74*,-20%,-15%,-6%,-13%
C=C(CC[C@]12OC(C(=O)O)C(O)(C(=O)O)C(C(=O)O)(O1)C(OC(=O)/C=C/[C@@H](C)C[C@@H](C)CC)C2O)[C@@H](OC(C)=O)[C@H](C)Cc1ccccc1 (stereo partly specified),x,x,u,79µM*,x,x
